Screening results deposited in PubChem by several laboratories.
BoNT F protease = inhibitors of Botulinum neurotoxin F light chain protease. AID 588497. inhibition, % at 10 µM. actives 0.22% (n = 360,000). Multiplex microsphere protease cleavage assay, flow cytometry; in the data active = inhibition above about 35%, passing the limit was not always enough; inconclusive = no clear call, values can overlap the other calls; also: plate controls were buffer without enzyme for full effect and enzyme alone for no effect
BoNT A protease = BoNT A light chain protease inhibition; multiplex microsphere protease substrate cleavage, flow cytometry; inhibition, % at 10 µM; actives 0.17% (n = 360,000); AID 588499; also: plate controls were buffer without enzyme for full effect and enzyme alone for no effect
MazF activator = increases E. coli MazEF RNase cleavage of RNA. P0AE70. FAM/BHQ RNA-DNA oligo cleavage fluorescence, 5 h. activation, % at 20 µM. actives 0.32% (n = 350,000); in the data active = activation above about 50%
Target sequence (P0AE70 whole entry, looked up): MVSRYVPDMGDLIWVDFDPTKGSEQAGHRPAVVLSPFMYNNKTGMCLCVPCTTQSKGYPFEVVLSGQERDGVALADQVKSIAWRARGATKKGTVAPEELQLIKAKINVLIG
VHR inh abs = blocks human VHR1 dual specificity phosphatase | P51452 | recombinant VHR phosphatase, pNPP absorbance | inhibition, % at 13.3 µM | actives 0.52% (n = 290,000); in the data active = inhibition above about 50%
Target sequence (P51452 whole entry, looked up): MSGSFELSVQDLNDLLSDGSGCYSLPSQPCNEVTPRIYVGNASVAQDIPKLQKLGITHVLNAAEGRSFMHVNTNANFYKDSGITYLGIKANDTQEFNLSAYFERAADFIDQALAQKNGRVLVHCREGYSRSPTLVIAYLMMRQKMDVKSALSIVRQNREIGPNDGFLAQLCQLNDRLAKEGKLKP
Autofluor counter = flagged as autofluorescent in microsphere protease counterscreen | actives 3.1% (n = 360,000) | AID 624483 | compound autofluorescence counterscreen, microsphere flow cytometry; hits give high values | fluorescence intensity (test concentration not listed); in the data active = fluorescence intensity above about 16000; inconclusive = no clear call, values can overlap the other calls
Anthrax LF inh2 = blocks Bacillus anthracis lethal factor protease; P15917; multiplex microsphere protease cleavage assay, LF; inhibition, % at 10 µM; actives 0.12% (n = 360,000); AID 588501; also: plate controls were buffer without enzyme for full effect and enzyme alone for no effect
* hit, by the source's call; ? = inconclusive; · = no result given; + = active, no number. In the library only some 4% were active in any assay of this set; here they are far more common. Rule as the data show it, unless noted: active = inhibition above about 30%; inconclusive = no clear call, values can overlap the other calls; inactive = below that.

SMILES	BoNT F protease	BoNT A protease	MazF activator	VHR inh abs	Autofluor counter	Anthrax LF inh2
CCOC(=O)N1CCC(NC(=O)CCc2c(C)nc3nc(C)nn3c2C)CC1	6	0	1	-19	8266	-3
COc1ccc(/C(N)=N/OC(=O)CSc2ccc(C)cc2)cc1	-16	-1	-4	22	8372	-5
OCCC1CN(Cc2cccc3nccnc23)CCN1C1CCCC1 (stereo not drawn)	-5	0	14	-1	3927	1
COc1ccc(N(C(=O)c2cccnc2)S(=O)(=O)c2ccc(F)cc2)cc1	-8	0	4	53*	6500	9
CCCCNC(=O)CCCCCn1c(=O)[nH]c2cc(OC)c(OC)cc2c1=O	-1	?	1	22	19264*	-11
CCCOc1ccc2oc(=O)c3c(c2c1)CCCN3C(=O)CN1CCN(C(=O)c2ccco2)CC1	·	·	·	13	·	·
CCOC(=O)c1c(C)[nH]c(C)c1C=O	7	0	0	3	4701	7
COC(=O)C1=C(C)NC(C)=C(C(=O)OC)C1C(=O)OCc1nc2cc(C(=O)OC)ccc2c(=O)[nH]1	·	·	0	·	·	·
NC(N)=N/N=C/c1ccc(OCc2ccccc2Cl)cc1	-29	-2	7	2	6225	-11
Cc1ccc(S(=O)(=O)Nc2nc(CN3CCOCC3)nc3sc(C(=O)O)c(C)c23)cc1	0	0	2	·	3942	-4
CN(C)CC(C)(C)CNC(=O)c1cc(=O)c2ccccc2o1	3	2	-4	13	21817*	-1
O=c1[nH]c2ccc(S(=O)(=O)Nc3ccccc3O)cc2[nH]1	-1	2	26	-4	3478	15
O=C(CCl)Nc1ccccc1Sc1ccc(Cl)cc1	-5	-3	1	27	20704*	1
O=c1c2ccccc2cnn1CCOc1ccccc1	0	0	-9	-4	2420	2
Cc1ccc(C2=C/C(=C/c3cccs3)C(=O)O2)cc1	-10	0	+	-4	2124	-3
CC1=C(C#N)C(c2ccccc2)C2=C(N1)c1ccccc1C2=O (stereo not drawn)	-7	0	14	-8	2586	-4
O=C(Nc1ccccc1C(=O)NCc1ccccc1)c1ccco1	-12	1	2	6	4060	1
CCOc1cc(C(=S)N2CCCCC2)ccc1OCC(=O)NCc1ccccc1	5	?	0	-16	22179*	-1
Cc1csc(C(=O)O)c1NC(=O)c1ccc(F)cc1	-12	0	0	2	3044	4
COc1cc([C@H]2OC[C@H]3[C@@H]2CO[C@H]3c2ccc(O)c(OC)c2)ccc1O	-3	0	10	·	3127	0
C=CCSC1=C(C#N)C2(CCCCC2)C(C#N)C(=O)N1 (stereo not drawn)	2	?	-3	10	19902*	1
CC(C)OC(=O)CSc1nnc(-c2cccnc2)n1N	4	0	-3	8	2883	2
COC(=O)c1ccccc1S(=O)(=O)N(CCCO)Cc1cc2c(C)ccc(C)c2[nH]c1=O	2	-1	5	2	22748*	-6
COc1ccc(/C=C2\SC(=O)N(CC(=O)NCCC(C)C)C2=O)cc1OC	43*	4	6	4	3482	-2
O=[N+]([O-])c1ccc(/C=N/n2cnc3ccccc32)s1	16	15	189*	-4	9692	12
SMILES	BoNT F protease	BoNT A protease	MazF activator	VHR inh abs	Autofluor counter	Anthrax LF inh2
O=C(N1CCOCC1)C(F)(F)C(F)(F)C(F)(F)C(F)(F)C(=O)N1CCOCC1	0	?	6	2	20612*	0
Cc1ccc(NCc2nnc(SCC(=O)c3ccc4c(c3)OCCO4)o2)c(C)c1	0	0	52*	13	7929	-1
CC(C)(C)c1ncc(S(=O)(=O)c2ccc(C(F)(F)F)cn2)c(N)n1	-5	0	8	40	5382	-4
Cc1ccccc1C(=O)NNC(=O)Cc1ccccc1	6	-1	-27	6	7322	1
CN(C)[C@@H]1C(=O)C(C(=O)NCN2CCCC2)=C(O)[C@@]2(O)C(=O)C3=C(O)c4c(O)cccc4[C@@](C)(O)C3CC12 (stereo partly drawn)	·	·	·	66*	·	·
CC1(CC(=O)N/N=C/c2cc(Br)c(O)cc2O)OCCO1	2	-1	-14	-4	6994	-1
CC(SCc1ccccc1)C(=O)Nc1ccc2c(c1)OCO2 (stereo not drawn)	-8	-1	3	-20	16775*	-4
O=S(=O)(NC1CCCCCC1)c1cccc2cccnc12	-6	-2	1	32	16645*	-8
O=C(CSc1nc2cc(Cl)ccc2s1)c1cc2ccccc2o1	-1	3	44	19	19577*	7
Cc1nc2ncnn2c(C)c1CCC(=O)NCc1ccccc1	-5	-2	8	25	20501*	-1
CNC(=O)c1nn(-c2ccc(C)cc2)ccc1=O	-5	0	2	6	2354	-3
COc1ccc(C(=O)CSc2n[nH]c(-c3ccco3)n2)cc1	-2	-1	4	-3	17016*	-1
O=C(NCCOc1ccccc1F)c1ccccc1SCc1ccc(F)cc1	14	1	-3	-8	9937	2
OCCN(Cc1ccccc1)Cc1ccc(F)c(F)c1	3	1	3	-5	20266*	0
Cc1c(Cl)cccc1NC(=O)C(=O)NNC(=O)c1ccccc1F	-14	-1	6	12	4509	4
COCCCNC(=O)c1ccc2c(=O)n(C3CCCC3)c(=S)[nH]c2c1	4	4	-8	5	18736*	-3
CC(C)C(C)(C#N)NC(=O)CSc1nc(C2CCCCC2)n(-c2ccccc2)n1 (stereo not drawn)	38*	3	-1	9	2368	-1
CCOCCCNC(=O)c1c(N)n(-c2ccc3c(c2)OCO3)c2nc3ccccc3nc12	12	1	7	9	6122	-5
CCOc1cccc(CN2CCC(CCC(=O)NC3CC3)CC2)c1O	?	-1	-3	51*	4457	10
CN1C(=O)CC(Nc2cccc3cccc(N)c23)C1=O (stereo not drawn)	-10	0	21	58*	4184	-8
Cc1ccc(CN(C(=O)c2ccc(Cl)c([N+](=O)[O-])c2)C2CCS(=O)(=O)C2)o1 (stereo not drawn)	-2	-3	7	16	6713	-2
